From the supplement of paper PMC12669032

Assays:
Test in all cases: growth AUC relative to DMSO control (median of replicates) (fraction); higher = more growth (less inhibition), active = hit call of the paper
Conditions in all cases: 20 µM; 24 h;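 active = AUC reduced over 20% with Padj below 0.05 in at least 2 of 3 replicates; inactive = otherwise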
[1] = tested on: Akkermansia muciniphila
Outline: (§1)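 Starting at OD600 0.05, gut bacterial monocultures in mGAM were grown anaerobically at 37 °C with 20 µM compound (1% DMSO) under pierced gas-permeable seals. OD600 was read every hour for 24 h, and the lowest OD of each curve was set to 0. Area under the growth curve was normalised to the plate median of solvent-only wells, or to row and column medians on the industrial chemical plate, and the median of three biological replicates grown on separate days is given.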

[2] = tested on: Bacteroides caccae
Outline: as §1

[3] = tested on: Bacteroides clarus
Outline: as §1

[4] = tested on: Bacteroides dorei
Outline: as §1

[5] = tested on: Bacteroides stercoris
Outline: as §1

[6] = tested on: Bacteroides thetaiotaomicron
Outline: as §1

[7] = tested on: Bacteroides uniformis
Outline: as §1

[8] = tested on: Bifidobacterium longum subsp. longum
Outline: as §1

[9] = tested on: Clostridium difficile
Outline: as §1

[10] = tested on: Collinsella aerofaciens
Outline: as §1

[11] = tested on: Coprococcus comes
Outline: as §1

[12] = tested on: Escherichia coli ED1a
Outline: as §1

[13] = tested on: Escherichia coli IAI1
Outline: as §1

[14] = tested on: Eubacterium rectale
Outline: as §1

[15] = tested on: Fusobacterium nucleatum subsp. animalis
Outline: as §1

[16] = tested on: Lactobacillus gasseri
Outline: as §1

[17] = tested on: Lactobacillus paracasei
Outline: as §1

[18] = tested on: Odoribacter splanchnicus
Outline: as §1

[19] = tested on: Parabacteroides distasonis
Outline: as §1

[20] = tested on: Parabacteroides merdae
Outline: as §1

Measured: growth AUC

CC1(C)CN=C(NN=C(/C=C/c2ccc(C(F)(F)F)cc2)/C=C/c2ccc(C(F)(F)F)cc2)NC1
inactive: [1] 0.911 | [2] 0.961 | [3] 0.979 | [4] 1.03 | [5] 0.902 | [6] 1.03 | [7] 0.991 | [8] 0.998 | [9] 0.972 | [10] 1.09 | [11] 1 | [12] 0.992 | [13] 1.04 | [14] 1.04 | [15] 1.06 | [16] 0.935 | [17] 0.903 | [18] 1.04 | [19] 1.06 | [20] 0.989

CC(Oc1ccc(Oc2ncc(C(F)(F)F)cc2Cl)cc1)C(=O)O (stereo not given)
inactive: [1] 1.02 | [2] 0.974 | [3] 0.957 | [4] 0.954 | [5] 0.979 | [6] 0.975 | [7] 0.943 | [8] 0.93 | [9] 1.01 | [10] 0.967 | [11] 0.99 | [12] 1.02 | [13] 0.987 | [14] 0.977 | [15] 1.01 | [16] 0.922 | [17] 0.876 | [18] 1.04 | [19] 0.978 | [20] 0.976

CN(C)S(=O)(=O)N(SC(F)(Cl)Cl)c1ccccc1
inactive: [1] 1.13 | [2] 1.01 | [3] 1.03 | [4] 0.998 | [5] 1.2 | [6] 1.01 | [7] 1.03 | [8] 0.989 | [9] 1.01 | [10] 0.98 | [11] 1.04 | [12] 1.03 | [13] 1.01 | [14] 1.09 | [15] 1.06 | [16] 1.03 | [17] 1.07 | [18] 1.04 | [19] 1.02 | [20] 0.99

ClC1=C(Cl)[C@]2(Cl)[C@@H]3[C@H]4C[C@H]([C@@H]5O[C@H]45)[C@@H]3[C@@]1(Cl)C2(Cl)Cl
inactive: [1] 0.861 | [2] 0.979 | [3] 0.864 | [4] 0.958 | [5] 0.773 | [6] 0.925 | [8] 0.962 | [9] 1 | [10] 0.936 | [11] 0.943 | [12] 0.994 | [13] 0.966 | [14] 1.02 | [15] 1.05 | [16] 0.936 | [17] 0.963 | [18] 0.998 | [19] 0.897 | [20] 0.946
active: [7] 0.709

CC(C)[C@@H](Nc1ccc(C(F)(F)F)cc1Cl)C(=O)OC(C#N)c1cccc(Oc2ccccc2)c1 (stereo not given in full)
inactive: [1] 1.09 | [2] 1.02 | [3] 1.04 | [4] 1.04 | [5] 1.01 | [6] 0.994 | [7] 1.01 | [8] 1.02 | [9] 1.04 | [10] 0.933 | [11] 0.988 | [12] 1 | [13] 1.05 | [14] 1.04 | [15] 1.06 | [16] 1.02 | [17] 1.04 | [18] 1.05 | [19] 1.09 | [20] 1.03

CN(C)C(=S)SSC(=S)N(C)C
active: [6] 0.75 | [18] 0.0343
inactive: [1] 0.83 | [2] 0.968 | [3] 0.967 | [4] 0.961 | [5] 0.87 | [7] 0.909 | [8] 0.974 | [9] 0.945 | [10] 0.957 | [11] 0.833 | [12] 0.973 | [13] 0.973 | [14] 0.83 | [15] 1.09 | [16] 0.875 | [17] 1.02 | [19] 0.928 | [20] 0.852

CC(C)N(C(=O)COc1nnc(C(F)(F)F)s1)c1ccc(F)cc1
active: [1] 0.411
inactive: [2] 1.05 | [3] 1.02 | [4] 0.996 | [5] 0.973 | [6] 0.952 | [7] 0.907 | [8] 1.03 | [9] 0.955 | [10] 1.01 | [11] 0.988 | [12] 1.03 | [13] 1.01 | [14] 1.1 | [15] 1.05 | [16] 1.04 | [17] 1.02 | [18] 1 | [19] 0.937 | [20] 0.986

COc1cc(OC)nc(NC(=O)NS(=O)(=O)c2ncccc2C(F)(F)F)n1
inactive: [1] 0.985 | [2] 1.02 | [3] 0.977 | [4] 0.991 | [5] 0.908 | [6] 1.02 | [7] 1.02 | [8] 1 | [9] 1.02 | [10] 0.972 | [11] 1.02 | [12] 0.985 | [13] 0.998 | [14] 1.09 | [15] 1.04 | [16] 1.02 | [17] 0.986 | [18] 1.09 | [19] 1.05 | [20] 1.04

CN(C)C(=O)C(c1ccccc1)c1ccccc1
inactive: [1] 0.89 | [2] 1.03 | [3] 0.963 | [4] 1.05 | [5] 0.957 | [6] 0.992 | [7] 1.05 | [8] 0.947 | [9] 1.03 | [10] 1.01 | [11] 0.974 | [12] 0.98 | [13] 0.977 | [14] 1.11 | [15] 0.975 | [16] 1 | [17] 0.887 | [18] 0.957 | [19] 1 | [20] 1

C=CCC1=C(C)C(OC(=O)C2C(C=C(C)C)C2(C)C)CC1=O (mixture of isomers)
inactive: [1] 1.05 | [2] 0.96 | [3] 1.04 | [4] 0.962 | [5] 0.924 | [6] 0.972 | [7] 0.936 | [8] 0.96 | [9] 0.962 | [10] 0.941 | [11] 0.963 | [12] 0.968 | [13] 1.01 | [14] 1.09 | [15] 1.01 | [16] 0.818 | [17] 0.943 | [18] 1.01 | [19] 0.771 | [20] 0.955

O=c1c2cc(F)ccc2nc(-n2cncn2)n1-c1ccc(Cl)cc1Cl
inactive: [1] 0.855 | [2] 0.976 | [3] 0.979 | [4] 1.05 | [5] 1 | [6] 0.925 | [7] 0.937 | [8] 0.791 | [9] 1.12 | [10] 1.07 | [11] 0.999 | [12] 0.987 | [13] 0.99 | [14] 0.963 | [15] 0.976 | [16] 1.05 | [17] 0.634 | [18] 0.977 | [19] 1.02 | [20] 0.93

CCC(C)(CC)c1cc(NC(=O)c2c(OC)cccc2OC)on1
inactive: [1] 1.05 | [2] 1.01 | [3] 0.949 | [4] 1.03 | [5] 1.04 | [6] 0.959 | [7] 0.965 | [8] 1.04 | [9] 1 | [10] 0.959 | [11] 1.03 | [12] 1.01 | [13] 0.988 | [14] 0.986 | [15] 0.986 | [16] 0.932 | [17] 1.02 | [18] 1.04 | [19] 1 | [20] 0.939

O=C(O)CCCOc1ccc(Cl)cc1Cl
inactive: [1] 0.929 | [2] 1.04 | [3] 0.978 | [4] 1.02 | [5] 0.922 | [6] 1.02 | [7] 1.07 | [8] 1.06 | [9] 1.01 | [10] 0.984 | [11] 1.05 | [12] 0.984 | [13] 0.981 | [14] 1.18 | [15] 0.933 | [16] 1.01 | [17] 1 | [18] 1.11 | [19] 0.919 | [20] 0.979
